10 compounds from PubChem BioAssay (NCATS) can be followed below.

Several values for one entry are separate records, joined by “and”; a condition that tells them apart may be missing. Equal entries are not always repeated. Records with an inconclusive call do not appear. A number with no mark means an inactive call. Activity calls are given as the source filed them. Unless noted, the call rests on the fitted dose curve; in most records, active means well fitted curve in the direction sought with a large enough effect in the repeat runs; inconclusive means weak or mixed curves; inactive means no such curve, though single readings can be large; an effect the other way counts as inactive or inconclusive.

Test system in the first assay: not listed separately
The experiment in a line: A High-Content qHTS Against Drug Library for the Identification of Small Molecules that Inhibit DYT1 Early Onset Primary Dystonia-Associated Cell Pathology (AID 1645839; calls by dose curve). The settings on record: HEK293 Flp-In EGFP-delE TorsinA, punctate imaging, 48 h; series mostly up to 46.1 µM; % pathology change, negative = correction: at the top concentration. An excerpt:
Nicole Calakos M.D., Ph.D.
Duke University School of Medicine, Durham, NC
In DYT1 dystonia due to delGAG in the TOR1A gene, there is a robust and widely replicated finding of TorsinA protein mislocalization caused when the mutant protein is in excess of the wildtype protein (1-7). Stable HEK293 cell lines were created that replicate this phenomenon. Inducible expression of an EGFP-hu delE TorsinA encoding cDNA causes pronounced punctate cellular distribution. […] This phenotypic difference in EGFP-huTorsinA fusion protein distribution serves as an indicator of cell pathology. […] RNAi screen results with the assay were validated in DYT1 patient cell phenotypes, intersected with a known dystonia gene, and led to discovery of new human genetic dystonia associations.
The bioassay described herein is a high-content image screen with two readouts. The "%pathology" readout is the primary qHTS data channel, while the "cellcount" is the counterscreen qHTS channel. Desired active compounds are those that show inhibition in %pathology channel but no activity or minimal toxicity in cellcount readout.
1. Kustedjo, K., Bracey, M.H., and Cravatt, B.F. (2000). […] J. Biol. Chem. 275, 27933 - 27939.
2. Bragg, D.C., Kaufman, C.A., Kock, N., and Breakefield, X.O. (2004). Inhibition of N-linked glycosylation prevents inclusion formation by the dystonia-related mutant form of torsinA. Mol. Cell. Neurosci. 27, 417 - 426.
3. Gonzalez-Alegre, P., and Paulson, H.L. (2004). Aberrant Cellular Behavior of Mutant TorsinA Implicates Nuclear Envelope Dysfunction in DYT1 Dystonia. J. Neurosci. 24, 2593 - 2601.
4. Goodchild, R.E., and Dauer, W.T. (2004). Mislocalization to the nuclear envelope: an effect of the dystonia-causing torsinA mutation. Proc. Natl. Acad. Sci. U. S. A. 101, 847 - 852.
5. Kock, N., Allchorne, A.J., Sena-Esteves, M., Woolf, C.J., and Breakefield, X.O. (2006). RNAi blocks DYT1 mutant torsinA inclusions in neurons. Neurosci. Lett. 395, 201 - 205.
6. Hewett, J.W., Nery, F.C., Niland, B., Ge, P., Tan, P., Hadwiger, P., Tannous, B.A., Sah, D.W.Y., and Breakefield, X.O. (2008). siRNA knock-down of mutant torsinA restores processing through secretory pathway in DYT1 dystonia cells. Hum. Mol. Genet. 17, 1436 - 1445.
7. Calakos, N., Patel, V.D., Gottron, M., Wang, G., Tran-Viet, K.N., Brewington, D., Beyer, J.L., Steffens, D.C., Krishnan, R.R., and Zuchner, S. (2010). Functional evidence implicating a novel TOR1A mutation in idiopathic, late-onset focal dystonia. J. Med. Genet. 47, 646 - 650.
8. Rittiner* JE, Caffall* ZF, Hernandez-Martinez R, Sanderson SM, Pearson JL, Tsukayama KK, Liu AY, Xiao C, Tracy S, Shipman MK, Hickey P, Johnson J, Scott B, Stacy M, Saunders-Pullman R, Bressman S, Simonyan K, Sharma N, Ozelius LJ, Cirulli ET, Calakos N. Functional Genomic Analyses of Mendelian and Sporadic Disease Identify Impaired eIF2alpha Signaling as a Generalizable Mechanism for Dystonia. Neuron. 2016 Dec 21;92(6):1238-1251. doi: 10.1016/j.neuron.2016.11.012. Epub 2016 Dec 8. PMID: 27939583; PMCID: PMC5320521.
High-content, High-throughput Drug Screening Assay
The TorsinA mislocalization assay was modified from the previously published assay to accommodate compound testing in 1536 well format.1 Briefly, Flp-In T-REx 293 cells from Invitrogen in which a single copy of a cDNA is recombined into a specific genomic locus was used to create tetracycline-inducible expression of cDNA encoding either EGFP-hTOR1A (WT) or EGFP-delE hTOR1A (DYT1). WT and DYT1 cells were diluted to a concentration of 2 x 10^5 cells/mL in reduced serum media (DMEM High Glucose containing 1% tetracycline-tested FBS, 2 mM L-Glutamine, and 1% Penicillin/Streptomycin). 4 µl of WT cells and 4 µl of DTY1 cells were added to column 1 and columns 2-48, respectively, of a poly-D-lysine-coated, low base, black, clear bottom 1536 well plate (Corning, Corning, NY) using the BioRAPTR FRD Microfluidic Workstation (Beckman Coulter, Indianapolis, IN). The final cell number was 800 cells/well. […]
A general note: qHTS replaces the single test concentration by a dilution series.
As for `CCCCC(=O)O[C@]1(C(=O)CO)[C@@H](C)C[C@H]2[C@@H]3CCC4=CC(=O)C=C[C@]4(C)[C@@]3(F)[C@@H](O)C[C@@]21C`, the “% pathology change, negative = correction” value (“% pathology change” for short) was 14.5%.

Turning to `N[C@H]1CN(c2c(F)cc3c(=O)c(C(=O)O)cn(C4C[C@@H]4F)c3c2Cl)CC12CC2` (some centres not stated), the “% pathology change” value was 4.76%.

Turning to `CC1(C)O[C@@H]2C[C@H]3[C@@H]4CCC5=CC(=O)C=C[C@]5(C)[C@@H]4[C@@H](O)C[C@]3(C)[C@]2(C(=O)CO)O1`, the “% pathology change” value is 10.9%.

On to `Cc1cn([C@@H]2O[C@H](CO)[C@@H](O)[C@H]2F)c(=O)[nH]c1=O`, for which the “% pathology change” value was 12.7%.

As to `CCn1c(=O)c2c(nc(C=Cc3ccc(OC)c(OC)c3)n2C)n(CC)c1=O`, the “% pathology change” value was -14.2%.

In the case of `Nc1ccn(C2CO[C@H](CO)O2)c(=O)n1` (some centres not stated), the “% pathology change” value is 9.86%.

For another assay, the target named is Cytochrome P450 2D6 (Homo sapiens) (UniProt P10635). The experiment in a line: Cytochrome P450 family 2 subfamily D member 6 (CYP2D6) small molecule antagonists: luciferase biochemical (cell-free) qHTS assay (AID 1645840). Further: nearly all actives have a fitted effect of over 55% in size. Further: potency means the concentration at half of the fitted maximal effect. On activity change, negative = inhibition: on the % scale 0 is the no-effect control and ±100 the full control effect. As to conditions: P450-Glo CYP2D6 enzyme, luciferin luminescence, 1 h; series mostly up to 57.4 µM; activity change, negative = inhibition: at the top concentration. The method, boiled down: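 P450-Glo luminescent screen: recombinant CYP2D6 enzyme–proluciferin substrate mix preincubated with compound 10 min at room temperature, then NADPH regeneration added for 1 h at room temperature. Detection reagent added for 20 min; luciferin light read as relative luminescence units.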
Sequence of Cytochrome P450 2D6 (Homo sapiens) (P10635 whole entry, looked up): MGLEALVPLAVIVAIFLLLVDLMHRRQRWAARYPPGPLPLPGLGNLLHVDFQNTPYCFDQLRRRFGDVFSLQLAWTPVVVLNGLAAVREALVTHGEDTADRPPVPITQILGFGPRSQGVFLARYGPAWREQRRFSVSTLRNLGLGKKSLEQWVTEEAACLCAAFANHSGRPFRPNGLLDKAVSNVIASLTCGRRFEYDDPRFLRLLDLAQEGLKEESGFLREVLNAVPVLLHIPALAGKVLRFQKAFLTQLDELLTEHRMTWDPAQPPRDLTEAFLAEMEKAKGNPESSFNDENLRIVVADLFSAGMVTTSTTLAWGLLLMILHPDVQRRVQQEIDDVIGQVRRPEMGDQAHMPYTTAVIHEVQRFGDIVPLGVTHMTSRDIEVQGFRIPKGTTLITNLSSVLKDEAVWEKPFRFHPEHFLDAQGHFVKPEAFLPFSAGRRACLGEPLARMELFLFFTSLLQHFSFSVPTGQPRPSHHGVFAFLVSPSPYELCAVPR
Take `Cc1coc2c1C(=O)C(=O)c1c-2ccc2c(C)cccc12`: the Potency is 3.38 µM (active).

For the compound `C[C@@H](NCc1cc2ccccc2[nH]1)c1cccc2ccccc12`, the Potency is 0.0952 µM (active).

On to `N[C@H]1CN(c2c(F)cc3c(=O)c(C(=O)O)cn(C4C[C@@H]4F)c3c2Cl)CC12CC2` (some centres not stated), for which the “activity change, negative = inhibition” value was -2.04%.

As to `CC1(C)O[C@@H]2C[C@H]3[C@@H]4CCC5=CC(=O)C=C[C@]5(C)[C@@H]4[C@@H](O)C[C@]3(C)[C@]2(C(=O)CO)O1`, the “activity change, negative = inhibition” value is -17.2%.

Regarding `Cc1ccc(-n2[nH]c(C)c(N=Nc3cccc(-c4cccc(C(=O)O)c4)c3O)c2=O)cc1C`, the Potency is 4.9 µM (active) and 7.56 µM (active).

As for `Cc1cn([C@@H]2O[C@H](CO)[C@@H](O)[C@H]2F)c(=O)[nH]c1=O`, the “activity change, negative = inhibition” value is 12.1%.

On to `CCn1c(=O)c2c(nc(C=Cc3ccc(OC)c(OC)c3)n2C)n(CC)c1=O`, for which the “activity change, negative = inhibition” value is 9.22%.

On to `Nc1ccn(C2CO[C@H](CO)O2)c(=O)n1` (some centres not stated), for which the “activity change, negative = inhibition” value is 9.69%.

The target of the next assay is Cytochrome P450 2C9 (Homo sapiens) (UniProt P11712). The experiment in a line: Cytochrome P450 family 2 subfamily C member 9 (CYP2C9) small molecule antagonists: luciferase biochemical (cell-free) qHTS assay (AID 1645842). Further: nearly all actives have a fitted effect of over 55% in size. Further: potency means the concentration at half of the fitted maximal effect. On activity change, negative = inhibition: on the % scale 0 is the no-effect control and ±100 the full control effect. As to conditions: P450-Glo CYP2C9 enzyme assay, luciferin luminescence; series mostly up to 57.4 µM; activity change, negative = inhibition: at the top concentration. In outline: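 Luminescence, after 20 min with luciferin detection reagent, reflected CYP2C9 turnover during a 1 h NADPH-driven reaction at 37C. Enzyme-substrate mix contained 0.4% bovine serum albumin and was preincubated with compound 10 min at room temperature.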
Sequence of Cytochrome P450 2C9 (Homo sapiens) (P11712 whole entry, looked up): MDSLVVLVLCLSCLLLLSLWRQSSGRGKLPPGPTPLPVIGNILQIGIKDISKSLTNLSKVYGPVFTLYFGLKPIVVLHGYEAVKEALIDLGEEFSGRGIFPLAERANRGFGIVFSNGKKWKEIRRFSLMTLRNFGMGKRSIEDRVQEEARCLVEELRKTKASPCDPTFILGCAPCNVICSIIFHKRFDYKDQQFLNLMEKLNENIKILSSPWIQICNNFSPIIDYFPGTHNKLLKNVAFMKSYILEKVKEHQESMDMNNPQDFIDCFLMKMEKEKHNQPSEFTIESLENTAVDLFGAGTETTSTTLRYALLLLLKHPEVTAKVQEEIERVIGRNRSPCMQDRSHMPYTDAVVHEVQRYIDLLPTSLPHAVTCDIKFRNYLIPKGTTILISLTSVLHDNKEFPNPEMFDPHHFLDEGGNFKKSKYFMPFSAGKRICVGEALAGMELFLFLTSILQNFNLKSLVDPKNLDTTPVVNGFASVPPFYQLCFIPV
With `Cc1coc2c1C(=O)C(=O)c1c-2ccc2c(C)cccc12`, the Potency is 9.52 µM (active).

Turning to `C[C@@H](NCc1cc2ccccc2[nH]1)c1cccc2ccccc12`, the Potency is 10.7 µM (active).

Turning to `CCCCC(=O)O[C@]1(C(=O)CO)[C@@H](C)C[C@H]2[C@@H]3CCC4=CC(=O)C=C[C@]4(C)[C@@]3(F)[C@@H](O)C[C@@]21C`, the Potency is 15.5 µM (active).

For the compound `N[C@H]1CN(c2c(F)cc3c(=O)c(C(=O)O)cn(C4C[C@@H]4F)c3c2Cl)CC12CC2` (some centres not stated), the “activity change, negative = inhibition” value is 2.11%.

For the compound `Cc1ccc(-n2[nH]c(C)c(N=Nc3cccc(-c4cccc(C(=O)O)c4)c3O)c2=O)cc1C`, the “activity change, negative = inhibition” value is -25.7%.

Consider `Cc1cn([C@@H]2O[C@H](CO)[C@@H](O)[C@H]2F)c(=O)[nH]c1=O`, for which the “activity change, negative = inhibition” value was 0.765%.

Take `Cc1ccccc1C(=O)Nc1ccc(C(=O)N2CCCC(O)c3cc(Cl)ccc32)c(C)c1` (configuration not stated): the Potency was 27.5 µM (active).

In the case of `Nc1ccn(C2CO[C@H](CO)O2)c(=O)n1` (some centres not stated), the “activity change, negative = inhibition” value was 5.27%.
